# Compound activity (PubChem BioAssay)
# PLK1 PBD inh – inhibitors of human PLK1 polo-box domain binding; Plk1 PBD binding of FITC phosphopeptide, fluorescence polarization; AID 720504; P53350; 360,000 compounds, 2.8% hits; Potency, µM, for inactives: max response, negative = inhibition, usual class: inhibitors; note: series mostly up to about 57 µM; nearly all actives have a fitted effect of over 65% in size
# TDP1 cell noCPT – qHTS for Inhibitors of human tyrosyl-DNA phosphodiesterase 1 (TDP1): qHTS in cells in absence of CPT | DT40 Tdp1-/- hTDP1 cells, no CPT, ATP luminescence, 48 h | Potency, µM (series often up to 46.2 µM), for the others: at the top dose activity change, negative = growth inhibition, usual class: inhibitors | 420,000 compounds, 15% hits | AID 686978, 2013; note: nearly all actives have a fitted effect of over 55% in size
#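 Compound effects on proliferation are scored in DT40 Tdp1-/-;hTDP1 cells in the absence of CPT. ATP levels (CellTiter-Glo luminescence) are recorded after a ≥48 hr, 37 °C incubation.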
# VDR inh – inhibitors of human vitamin D receptor; AID 504847; VDR-SRC2-3 peptide fluorescence polarization, 2 h; Potency, µM, without a hit: max response, negative = inhibition, actives largely listed as inhibitors; P11473; 400,000 compounds, 0.93% hits
# Target sequence (P11473 whole entry, looked up): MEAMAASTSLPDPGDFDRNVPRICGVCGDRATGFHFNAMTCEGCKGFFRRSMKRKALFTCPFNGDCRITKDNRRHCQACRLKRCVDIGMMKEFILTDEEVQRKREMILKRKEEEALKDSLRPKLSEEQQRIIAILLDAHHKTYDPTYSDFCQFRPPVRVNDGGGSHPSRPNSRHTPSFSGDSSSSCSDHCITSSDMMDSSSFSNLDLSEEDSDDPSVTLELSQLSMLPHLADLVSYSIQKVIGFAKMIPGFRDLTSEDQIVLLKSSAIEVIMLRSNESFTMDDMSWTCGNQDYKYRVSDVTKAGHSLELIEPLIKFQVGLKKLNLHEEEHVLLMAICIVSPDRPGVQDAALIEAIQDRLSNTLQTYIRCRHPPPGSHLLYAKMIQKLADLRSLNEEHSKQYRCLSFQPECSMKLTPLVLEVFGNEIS
#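 Signal is fluorescence polarization, reporting how far test compounds block the interaction of VDR with the SRC2-3 coregulator peptide after a 2 h room-temperature incubation.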
# KAT2A inh – blocks human GCN5L2 histone acetyltransferase; 390,000 compounds, 0.21% hits; GCN5L2 HAT assay, ThioGlo1 CoA-SH fluorescence; Potency, µM (series often up to 58.9 µM), without a hit: top-dose activity change, negative = inhibition, usual class: inhibitors; AID 504327; Q92830
#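 Free CoA generated was detected with ThioGlo1 (50uM) fluorescence at Ex340nm/Em540nm, read immediately and after 20 min at room temperature. Enzyme, 20 nM in HEPES pH 7.5 buffer, saw compounds 15 min before adding 75uM H3(1-25) peptide and 70uM acetyl-CoA.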
# TDP1 block – TDP1 (human) enzyme inhibition. Q9NUW8. recombinant TDP1, AlphaScreen DNA substrate cleavage. Potency, µM (top dose mostly 130 µM), for the others: top-dose activity change, negative = inhibition, most hits filed as inhibitors. 350,000 compounds, 0.28% hits. AID 485290; note: nearly all actives have a fitted effect of over 40% in size
#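 AlphaScreen read-out: signal falls as enzyme removes the 3' tyrosine-FITC from a 5'-biotinylated DNA oligo (15 nM, 5 min, RT). Enzyme was E. coli-made recombinant Tdp1 at 1 nM, exposed to compound for 15 min beforehand; beads 10 ug/ml, 10 min.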
# TDP1 cell CPT – DT40-hTDP1 cell growth loss with CPT; chicken DT40 Tdp1-/-;hTDP1 cells + 20 nM CPT, ATP luminescence, 48 h; Potency, µM (highest dose often 46.2 µM), inactives show at the highest dose activity change, negative = growth inhibition, usual class: inhibitors; 420,000 compounds, 12% hits; note: nearly all actives have a fitted effect of over 55% in size
#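 Chicken DT40 Tdp1-/- cells stably complemented with human TDP1 were seeded at 400 cells/well in medium containing 20 nM camptothecin, exposed to pin-transferred compounds, and grown at 37 °C for at least 48 hr. Viability was read as ATP luminescence.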
# The depositor's hits bear a star; ? = inconclusive; · = no result given; [ ] = another dose, or the depositor's remark. Rows were chosen to be rich in hits. Some 18% of all compounds tested hit in one or more screens of this group. Calls come from the whole dose curve; as a rule, active = well fitted curve in the direction sought with a large enough effect; inconclusive = small, poorly fitted or top-dose-only effect, or another doubt; inactive = no such curve, though single readings can be large; an effect the other way counts as inactive or inconclusive. % is set by controls: 0 for no effect and ±100 for the full control effect; potency is the fitted concentration of half-maximal effect.
SMILES,PLK1 PBD inh,TDP1 cell noCPT,VDR inh,KAT2A inh,TDP1 block,TDP1 cell CPT
Cc1ccc(NC(=O)C2(C)Cc3ccccc3C(=O)O2)c(C)c1 (stereo unspecified),·,?,8%,-4%,-8%,-14%
O=C(Cc1csc(Nc2nc(=S)[nH]c3ccccc23)n1)N1CCN(c2cccc(Cl)c2)CC1,-13%,15µM*,-10%,-3%,8%,15µM*
O=C(c1ccc(Cl)c(S(=O)(=O)N2CCOCC2)c1)N(Cc1nnc(-c2ccccc2Cl)o1)C1CC1,1%,15µM*,15%,0%,5%,21µM*
CCN(CC)CCNc1nc(-c2ccco2)c2c(c1C#N)CC(C)(C)OC2,-5%,-5%,1%,3%,5%,7%
Cc1ccc(NC(=O)CSc2nc3ccccc3nc2N2CCCC2)cc1,-4%,9.2µM*,1%,-18%,·,12µM*
CCCS(=O)(=O)NC(=O)C1(C)CCCN(C(=O)COCc2ccccc2)C1 (stereo unspecified),0%,-6%,·,·,·,-6%
CCOC(CNc1ncnc2sc(-c3ccccc3)cc12)OCC,-2%,-29%,18%,-2%,·,?
Cc1ccc(N=Cc2ccc(O)cc2O)cc1F,-6%,21µM*,-4%,1%,2%,?
CCOc1ccccc1NC(=O)c1cc(-c2ccccn2)nc2ccccc12,-6%,10µM*,-15%,-2%,4%,21µM*
C[C@@H]1[C@H](c2ccccc2)OCCS(=O)(=O)N1Cc1cccc(Cl)c1,·,13µM*,·,·,·,?
CCN1C(=O)c2ccccc2S(=O)(=O)c2ccc(C(=O)NCc3ccccc3Cl)cc21,·,?,2%,-5%,7%,?
COc1cccc(Nc2ncc3nc(-c4ccc(Cl)cc4)c(=O)n(C4CC4)c3n2)c1,·,-1%,-17%,-12%,·,-19%
COc1ccc(NC(=O)CSc2nc(C)cs2)cc1OC,-2%,-30%,-6%,-10%,3%,-9%
COCCNS(=O)(=O)c1ccc(Cl)c(C(=O)NC2CCN(Cc3ccccc3)CC2)c1,-2%,-28%,13%,0%,11%,-9%
COc1ccc(NC(=O)CN2CCN(c3ccc(F)cc3)CC2)cc1,30µM*,?,-52%,-10%,·,-14%
c1ccc(-c2nc(-c3ccco3)n3ccccc23)cc1,-23%,?,-15%,-24%,5%,10µM*
COc1ccc(NC(=O)CSc2nc(-c3ccco3)nc3cc(=O)[nH]n23)cc1Cl,19µM*,1%,-4%,-22%,50µM*,-3%
Cc1cc(C)nc(NNS(=O)(=O)c2ccc(F)c(Cl)c2)n1,-23%,?,-19%,-12%,-7%,23µM*
CC(=O)c1sc(NCc2ccccc2)nc1C,-6%,?,-4%,-11%,0%,0%
O=C1OC[C@H]2CCCN2C(=O)[C@@H](CC(=O)N(CCO)Cc2ccccc2)C/C=C\C[C@@H]1Cc1ccc(F)cc1,1%,18µM*,6%,-3%,0%,7.3µM*
O=C(NCCCc1ccccc1)c1cncc(Br)c1,0%,1%,2%,1%,·,-3%
O=C(Cn1cnc2ccccc2c1=O)c1ccc(OC(F)F)cc1,-2%,-11%,3%,-1%,·,6%
Cn1cc(/C=C/c2cc[n+](C)cc2)c2cc(F)ccc21,55%,0.58µM*,-8%,-16%,·,0.52µM*
O=C1CSC(=Nc2ccc(Cl)cc2)N1Cc1ccco1,-4%,-28%,-15%,-4%,·,-6%
CN(C)S(=O)(=O)c1ccc(C(=O)NCc2nnc(SCC(=O)Nc3ccc(F)cc3)n2-c2ccc(F)cc2)cc1,8%,?,-21%,-3%,1%,-6%
SMILES,PLK1 PBD inh,TDP1 cell noCPT,VDR inh,KAT2A inh,TDP1 block,TDP1 cell CPT
CCCCCOc1ccc(NC(=O)C(=O)NCCCn2ccnc2)cc1,-1%,18µM*,-7%,?,-1%,?
CCCCc1nc2c(c3c1C[C@H](C)OC3)CN(C(=O)N[C@H](C(=O)OC)C(C)C)CC2,·,·,·,·,5%[21 µM],·
COc1ccc(Cl)cc1C1=CC(=O)C[C@H](c2ccc(F)cc2)C1,1%,?,-10%,-4%,-5%,?
CCOC(=O)c1sc2nc(N3CCOCC3)c3c(c2c1N)CC(C(C)C)OC3 (stereo unspecified),-2%,-13%,3%,3%,3%,8.2µM*
O=C1/C(=C\c2ccc(Cl)cc2)CCC1CNc1ccc(Cl)cc1 (stereo unspecified),-12%,2.6µM*,?,·,·,2.3µM*
Cc1ccc(-c2cc3ncc(C(=O)c4cc([N+](=O)[O-])ccc4O)cn3n2)cc1,·,2.3µM*,-22%,?,2%,?
CCCN1CCN(c2ncc3c(n2)CCN(Cc2ccc(OC)c(OC)c2OC)C3)CC1,·,18µM*,7%,1%,9%,?
O=C(O)/C(=C\c1ccc(C(F)(F)F)cc1)c1ccc(S(=O)(=O)N2CCCC2)s1,-1%,1%,-2%,-5%,-1%[56.1 µM],-1%
O=C(Nc1ccc(Cl)cc1Cl)[C@@H]1CC=C[C@@H]2CCN(Cc3ccccc3)C(=O)[C@@H]21,·,?,·,·,·,10µM*
CCOC(=O)c1c(C)[nH]c(C)c1S(=O)(=O)N(C)CC(=O)Nc1ccc(C)c(N(C)C)c1,·,-17%,-1%,-6%,5%,-22%
Cc1nn(CC(=O)Nc2ccc3c(c2)OCO3)c(C)c1Cl,4%,-7%,-9%,-5%,5%,-1%
C/C(Cl)=C/Cc1c(C)[nH]c2ccc(C)cc2c1=O,-6%,-29%,-22%,-12%,1%,-20%
